Screens: PubChem, National Center for Advancing Translational Sciences (NCATS)
A selection: hits, their analogues and other compounds. The true share with any hit is near 17%.
HepG2 tox: kills HepG2 cells in TGF-b inhibitor counter-screen. HepG2 CAGA-GFP viability, ATP luminescence, 18 h. Potency, µM (series often up to 46.1 µM), without a hit: at the highest dose activity change, negative = cytotoxicity, usual class: cytotoxic. hit rate 0.76% among 410,000
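HepG2 CAGA-GFP cells (1000/well, DMEM with 1% FBS) received compound, then TGF-beta at 500 pg/mL final, and were incubated 18 hours at 37 degrees C. Viability was read by CellTiter-Glo luminescence. Media-only wells were set as complete cell-killing and DMSO as no toxicity.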
DT40 TDP1 CPT: DT40-hTDP1 cell growth loss with CPT; chicken DT40 Tdp1-/-;hTDP1 cells + 20 nM CPT, ATP luminescence, 48 h; Potency, µM (titrated, usually from 46.2 µM), for the others: top-dose activity change, negative = growth inhibition, most hits filed as inhibitors; hit rate 12% among 420,000; further: on the % scale 0 is the no-effect control and ±100 the full control effect; nearly all actives have a fitted effect of over 55% in size
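Chicken DT40 Tdp1-/- cells complemented with human TDP1, 400 cells/well, exposed to compounds plus 20 nM camptothecin for at least 48 h at 37 C; viability read as ATP content by CellTiter-Glo luminescence.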
ATXN2 expr inh: inhibitors of ATXN2 expression | hit rate 0.72% among 360,000 | HEK-293 ATXN2-luciferase reporter, luminescence, 24 h | Potency, µM (highest dose often 57 µM), inactives show at the highest dose activity change, negative = inhibition, hits mostly inhibitors | AID 1745845; further: on the % scale 0 is the no-effect control and ±100 the full control effect; nearly all actives have a fitted effect of over 55% in size
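qHTS (up to 57 uM final) was run with 24 h compound exposure of reporter cells at 37 °C. Each well was multiplexed: SteadyGlo luminescence measured ATXN2-luciferase expression after a fluorogenic Gly-Phe-AFC viability readout (25 uM final).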
TDP1 cell noCPT: qHTS for Inhibitors of human tyrosyl-DNA phosphodiesterase 1 (TDP1): qHTS in cells in absence of CPT; hit rate 15% among 420,000; AID 686978, 2013; Potency, µM (titrated, usually from 46.2 µM), for the others: top-dose activity change, negative = growth inhibition, hits mostly inhibitors; DT40 Tdp1-/- hTDP1 cells, no CPT, ATP luminescence, 48 h; further: on the % scale 0 is the no-effect control and ±100 the full control effect; nearly all actives have a fitted effect of over 55% in size
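Chicken DT40 Tdp1-/- cells complemented with human TDP1, screened without camptothecin (DMSO vehicle only), 400 cells/well. Compounds pin-transferred, cells incubated at 37 °C for at least 48 hr. Growth read as ATP-dependent luminescence (CellTiter-Glo, 30 min at RT).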
S2 tox: reduces viability in counter-screen for ATXN expression inhibitors; S2 cells (HEK-293 line with an ATXN2-luciferase reporter) viability, CellTiter-Fluor protease fluorescence, 24 h; Potency, µM (titrated, usually from 56.7 µM), usual class: cytotoxic; hit rate 0.49% among 400,000; further: nearly all actives have a fitted effect of over 40% in size
TGFb SMAD3 inh: TGF-b pathway inhibition; hit rate 1.2% among 410,000; AID 588855; Potency, µM (highest dose often 46.1 µM), for the others: at the top dose activity, negative = inhibition, hits mostly inhibitors; HepG2 CAGA-GFP TGF-b/SMAD3 reporter, GFP fluorescence, 18 h; TGF-beta stimulated, 500 pg/mL final; further: on the % scale 0 is the no-effect control and ±100 the full control effect; nearly all actives have a fitted effect of over 65% in size
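Per well, imaged GFP fluorescence of HEPG2 CAGA-GFP cells gives the signal; cells get compound, then TGF-beta (500 pg/mL final), 18 h at 37 degrees C; %Activity versus -TGF-beta and +DMSO controls.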
An asterisk follows results filed as active. The call rests on the fitted dose curve; in most records, active means well fitted curve in the direction sought with a large enough effect; inconclusive means small, poorly fitted or top-dose-only effect, or another doubt; inactive means no such curve, though single readings can be large; an effect the other way counts as inactive or inconclusive. Potency means the concentration at half of the fitted maximal effect.

Fc1ccc(NC(=S)Nc2ccc(Cl)cc2)cc1 was read as HepG2 tox -21.5%, DT40 TDP1 CPT inconclusive, ATXN2 expr inh -10.2%, TDP1 cell noCPT 23.1µM*, S2 tox inactive and TGFb SMAD3 inh inconclusive.
`O=[N+]([O-])c1ccc(N/N=C/c2sc(N3CCOCC3)nc2-c2ccccc2)c(S(=O)(=O)Nc2ccc(Cl)cc2)c1` gave HepG2 tox 5.7%, DT40 TDP1 CPT 1.64µM*, ATXN2 expr inh inconclusive, TDP1 cell noCPT 1.03µM*, S2 tox inconclusive and TGFb SMAD3 inh inconclusive.
Screening COc1cccc(/C=N/Nc2nc3ccccc3[nH]2)c1OC returned HepG2 tox -13.8%, DT40 TDP1 CPT 7.0%, ATXN2 expr inh 48.7%, TDP1 cell noCPT -27.0%, S2 tox inactive and TGFb SMAD3 inh -5.5%.
`NS(=O)(=O)c1ccc(CCNc2ccn3nc(-c4ccc(OCCN5CCOCC5)cc4)cc3n2)cc1` gave HepG2 tox -22.8%, DT40 TDP1 CPT 18.4µM*, ATXN2 expr inh 3.5%, TDP1 cell noCPT 14.6µM*, S2 tox inconclusive and TGFb SMAD3 inh 2.9%.
For CC1=C(C(=O)Nc2ccccc2)C(c2cccnc2)n2nc(SCc3ccccc3Cl)nc2N1 (centres undefined) the results were HepG2 tox -9.4%, DT40 TDP1 CPT -16.1%, ATXN2 expr inh 1.7%, TDP1 cell noCPT -8.5%, S2 tox inactive and TGFb SMAD3 inh 0.0%.
Screening COc1ccc(CN2CCNC(=O)C2CC(=O)NCCc2nc(C)c(C)s2)c(OC)c1 (centres undefined) returned HepG2 tox -191.6%, DT40 TDP1 CPT -15.7%, ATXN2 expr inh -0.4%, TDP1 cell noCPT -6.4%, S2 tox inactive and TGFb SMAD3 inh -7.1%.
COc1ccc(CNC(=O)CN2C(=O)NC(Cc3ccccc3)(c3ccccc3)C2=O)cc1OC (centres undefined) was read as HepG2 tox -4.4%, DT40 TDP1 CPT inconclusive, ATXN2 expr inh 10.7%, TDP1 cell noCPT inconclusive, S2 tox inactive and TGFb SMAD3 inh -14.0%.
Cc1ccc(CSc2nc3cccnc3n2Cc2nc(-c3ccccc3F)oc2C)cc1 was read as HepG2 tox -45.6%, DT40 TDP1 CPT 4.61µM*, TDP1 cell noCPT 3.66µM* and TGFb SMAD3 inh inconclusive.
For COc1ccccc1CNC(=O)CCc1c(C)nc2cc(-c3ccccc3OC)nn2c1C the results were HepG2 tox -4.7%, DT40 TDP1 CPT inconclusive, ATXN2 expr inh -19.3%, TDP1 cell noCPT inconclusive, S2 tox inactive and TGFb SMAD3 inh 0.5%.
Screening C=CCN1C(c2ccccc2)=CS/C1=C(\C#N)c1nnc2n1CCCCC2 returned HepG2 tox -21.8%, DT40 TDP1 CPT inconclusive, ATXN2 expr inh -18.6%, TDP1 cell noCPT inconclusive, S2 tox inactive and TGFb SMAD3 inh 4.3%.
CCc1ccc(N2CCN(C(=O)c3ccc(OC)c(OC)c3)CC2)cc1 was read as HepG2 tox -19.9%, DT40 TDP1 CPT inconclusive, ATXN2 expr inh inconclusive, TDP1 cell noCPT 13µM*, S2 tox inconclusive and TGFb SMAD3 inh inconclusive.
Cc1ccc(C(=O)N(CC(=O)Nc2sc(C)c(C)c2C(N)=O)C2CCCC2)cc1 was read as HepG2 tox -10.2%, DT40 TDP1 CPT 20.6µM*, ATXN2 expr inh -17.3%, TDP1 cell noCPT 18.4µM*, S2 tox inactive and TGFb SMAD3 inh 0.8%.
`CCOC(=O)c1cc(-c2ccccc2)n(CCC(=O)NCc2ccccc2Cl)c1C` gave HepG2 tox -14.6%, DT40 TDP1 CPT inconclusive, TDP1 cell noCPT 13µM* and TGFb SMAD3 inh 0.0%.
For O=C(COc1coc(CN2CCN(c3ccccc3)CC2)cc1=O)Nc1ccccc1 the results were HepG2 tox 2.7%, DT40 TDP1 CPT inconclusive, ATXN2 expr inh 2.6%, TDP1 cell noCPT -23.9%, S2 tox inactive and TGFb SMAD3 inh 4.8%.
O=C(Nc1ccccc1)C1=C[C@H](c2ccc(Br)cc2)C[C@H](OCc2ccc(CO)cc2)O1 was read as HepG2 tox -6.6%, DT40 TDP1 CPT 29.1µM*, ATXN2 expr inh -28.2%, TDP1 cell noCPT inconclusive, S2 tox inconclusive and TGFb SMAD3 inh inconclusive.
Screening Cn1c(=O)c2c(ncn2CC(=O)N/N=C/C(Br)=C/c2ccccc2)n(C)c1=O returned HepG2 tox -4.6%, DT40 TDP1 CPT 2.31µM*, ATXN2 expr inh -13.7%, TDP1 cell noCPT 3.66µM*, S2 tox inconclusive and TGFb SMAD3 inh -8.6%.
`Cc1nnc(N/N=C\c2ccc(-c3cccc(C(=O)O)c3)o2)n1N` gave HepG2 tox 7.08µM*, DT40 TDP1 CPT inconclusive, ATXN2 expr inh inconclusive, TDP1 cell noCPT -5.7%, S2 tox inactive and TGFb SMAD3 inh 10µM*.
For O=C(c1ccccc1)c1ccc2ccccc2c1 the results were HepG2 tox 0.3%, DT40 TDP1 CPT -10.2%, ATXN2 expr inh 40.9%, TDP1 cell noCPT -20.1%, S2 tox inactive and TGFb SMAD3 inh -2.8%.
For Cc1cccc2c1CC(C)(C)NC2=C(C#N)C#N the results were HepG2 tox -38.5%, DT40 TDP1 CPT 5.7%, ATXN2 expr inh -27.8%, TDP1 cell noCPT -25.8%, S2 tox inconclusive and TGFb SMAD3 inh -22.6%.
C#Cc1ccc(NC(=O)C2(C)CCN2C(=O)c2cc(C)n(C)n2)cc1 (centres undefined) was read as HepG2 tox 32.8%, DT40 TDP1 CPT inconclusive, ATXN2 expr inh -4.3%, TDP1 cell noCPT inconclusive, S2 tox inactive and TGFb SMAD3 inh 24.6%.
`COc1ccc(-c2nnc(NC(=O)c3ccc(S(=O)(=O)N4CCCc5ccccc54)cc3)o2)cc1` gave HepG2 tox -2.8%, DT40 TDP1 CPT 3.16µM*, ATXN2 expr inh inconclusive, TDP1 cell noCPT 5.62µM*, S2 tox inactive and TGFb SMAD3 inh inconclusive.
`CC(C)NC(=O)c1ccccc1NS(=O)(=O)c1ccc(Br)s1` gave HepG2 tox -6.3%, DT40 TDP1 CPT inconclusive, ATXN2 expr inh -11.5%, TDP1 cell noCPT 20.6µM*, S2 tox inactive and TGFb SMAD3 inh inconclusive.
Cc1ccc(S(=O)(=O)N2CCCCC2CCNC(=O)C(=O)NCc2ccccc2)cc1 (centres undefined) was read as HepG2 tox -3.0%, DT40 TDP1 CPT 3.26µM*, ATXN2 expr inh -14.9%, TDP1 cell noCPT 2.91µM*, S2 tox inactive and TGFb SMAD3 inh -20.2%.
Cc1cc(Cl)c(OCCOCCN2CCCC(C)C2)c(Br)c1 (centres undefined) was read as HepG2 tox -7.5%, DT40 TDP1 CPT 29.1µM*, ATXN2 expr inh -17.7%, TDP1 cell noCPT 16.4µM*, S2 tox inactive and TGFb SMAD3 inh -9.0%.
